FBPA Giardia inh: blocks Giardia fructose-bisphosphate aldolase activity. hit rate 0.71% among 290,000. A8B2U2. purified Giardia FBPA. Potency, µM (doses to about 59.6 µM), for the others: top-dose activity, negative = inhibition, actives largely listed as inhibitors; note: nearly all actives have a fitted effect of over 55% in size
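40 nM FBPA preincubated 10 min at RT with compound (up to 57.5 uM final), then substrate plus GAPDH/TPI/NAD/arsenate coupling and diaphorase/resazurin added. Fluorescence read after 20 min at RT, 525/598 nm.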
Cruzain noTriton: blocks cruzain activity in detergent-free assay; Potency, µM, inactives show max response, negative = inhibition, usual class: inhibitors; purified cruzain, Z-FR-AMC fluorescence, no detergent; hit rate 2.3% among 200,000; P25779;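 note: plate controls were enzyme without inhibitor for no effect and buffer without enzyme for full effect; nearly all actives have a fitted effect of over 40% in size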
Target sequence (P25779 123-467 limits assumed): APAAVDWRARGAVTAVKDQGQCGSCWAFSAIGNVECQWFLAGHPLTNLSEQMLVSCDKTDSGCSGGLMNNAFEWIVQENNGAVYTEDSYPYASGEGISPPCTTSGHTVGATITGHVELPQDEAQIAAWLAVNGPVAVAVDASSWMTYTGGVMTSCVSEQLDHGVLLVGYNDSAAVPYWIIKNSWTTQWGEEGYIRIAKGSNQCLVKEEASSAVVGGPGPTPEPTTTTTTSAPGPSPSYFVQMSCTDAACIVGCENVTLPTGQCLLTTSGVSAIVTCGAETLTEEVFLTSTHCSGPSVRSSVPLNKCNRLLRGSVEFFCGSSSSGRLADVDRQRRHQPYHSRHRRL
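Detergent-free condition (0.00005% Triton X-100) in acetate buffer pH 5.5 with DTT. 1.5 nM enzyme and compound were pre-mixed 15 min, then 2 uM Z-FR-AMC substrate added; reaction progress from fluorescence change between first and third reads (60 s).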
Cruzain inh Det: inhibitors of Trypanosoma cruzi cruzain with detergent; hit rate 0.43% among 200,000; P25779; Potency, µM, inactives show max response, negative = inhibition, actives largely listed as inhibitors; purified cruzain, Z-FR-AMC fluorescence, 0.01% Triton;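 note: plate controls were neutral wells for no effect and buffer without enzyme for full effect; nearly all actives have a fitted effect of over 40% in size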
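15 min RT preincubation of 1.5 nM cruzain with compound, then 2 uM Z-FR-AMC added; kinetic AMC fluorescence, 60 s delta. Triton X-100 0.01%, pH 5.5.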
Papain counter: blocks papain protease activity, flagging nonselective cruzain hits | shares compounds with Cruzain inh Det | purified papain, Z-FR-AMC fluorescence cleavage | Potency, µM, inactives show max response, negative = inhibition, hits mostly inhibitors | hit rate 41% among 410;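 note: 0% = no-compound wells and -100% = no-enzyme wells; nearly all actives have a fitted effect of over 35% in size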
Target sequence (P00784 whole entry, looked up): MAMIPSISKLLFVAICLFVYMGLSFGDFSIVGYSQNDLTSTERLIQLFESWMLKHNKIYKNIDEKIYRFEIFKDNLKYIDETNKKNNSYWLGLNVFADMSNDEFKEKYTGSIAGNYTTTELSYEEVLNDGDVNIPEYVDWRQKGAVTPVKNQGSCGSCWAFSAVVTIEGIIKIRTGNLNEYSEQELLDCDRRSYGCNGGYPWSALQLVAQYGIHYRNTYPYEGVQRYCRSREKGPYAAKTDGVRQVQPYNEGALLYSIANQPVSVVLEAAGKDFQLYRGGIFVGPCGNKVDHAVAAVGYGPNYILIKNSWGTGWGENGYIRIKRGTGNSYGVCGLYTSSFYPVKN
* hit, by the source's call; ? = inconclusive; / = not tested or not shown; [ ] = remark or other dose. Many of the other results were omitted from the sample, so hits are more common in it than they were. Calls come from the whole dose curve; as a rule, active = well fitted curve in the direction sought with a large enough effect; inconclusive = small, poorly fitted or top-dose-only effect, or another doubt; inactive = no such curve, though single readings can be large; an effect the other way counts as inactive or inconclusive. Unless noted, % is set by controls: 0 for no effect and ±100 for the full control effect; potency is the fitted concentration of half-maximal effect.

SMILES	FBPA Giardia inh	Cruzain noTriton	Cruzain inh Det	Papain counter
O=C(c1ccco1)N1CCN(c2ncnc3c2[nH]c2ccc(Cl)cc23)CC1	-2%	?	14µM*	-10%
COC(=O)CS(=O)(=O)c1nnc([C@H](Cc2ccccc2)NC(=O)OC(C)(C)C)o1	3%	10µM*	7.1µM*	5.6µM*
Cc1c(/C=N/NC(=O)CNc2ccccc2)c2ccccn2c1C(=O)c1ccc(Cl)cc1	5%	?	-4%	/
CCc1cc2c(cc3c(=O)n(CC(=O)NC(C)C)nc(CC)n32)s1	/	-9%	-2%	/
Cc1ccc(Sc2c([N+](=O)[O-])ncn2C)cc1	0%	0%	8%	/
O=C(c1ccco1)N1CCN(c2c(-c3ccccc3)c3cc(Cl)ccc3[nH]c2=O)CC1	-2%	?	-3%	/
CC(=O)c1nnn(-c2nc(C#N)nc(N3CCOCC3)n2)c1C	/	/	/	-7%
COc1ccc(OC)c(NC(=O)C2Cc3ccccc3CN2S(=O)(=O)c2ccc(F)cc2)c1 (stereo not drawn)	/	?	-3%	/
COc1oc(=O)c2cc(N)ccc2c1Cl	0%	/	/	/
Cc1cc(NC(=O)COC(=O)c2n[nH]c3ccccc23)no1	-3%	2%	1%	/
N#Cc1nc(N2CCCC2)nc(N2CCCC2)n1	8%	5µM*	7.9µM*	5.6µM*
CCOc1nc(C#N)nc(N2CCOCC2)n1	/	/	/	4µM*
CC(C)C(c1nnnn1C1CCCC1)N1CCc2ccccc21 (stereo not drawn)	4%	2%	0%	/
O=C(Nc1ccccc1)c1ccc2nc(-c3ccco3)c(-c3ccco3)nc2c1	?	?	?	13µM*
COc1nc(C#N)nc(N2CCCCC2)n1	/	/	/	2.2µM*
CCC(C(=O)NC1CCCCC1)n1c(SCc2ccccc2F)nc2ccncc21 (stereo not drawn)	0%	?	13µM*	28µM*
Cc1cc(C)cc(C(=O)N(Cc2nc(-c3ccc(Cl)cc3)no2)C(C)C)c1	/	-2%	-5%	/
CCc1nnc(NC(=O)CCc2ccc(C)o2)s1	1%	-3%	1%	/
COc1ccc(NC(=O)N2CCc3nc(COc4ccccc4)c4c(c3C2)CO[C@@H](C)C4)cc1	0%[12.9 µM]	/	/	/
N#Cc1nc(N2CCCCC2)nc(N2CCOCC2)n1	0%	1µM*	0.89µM*	1µM*
Cc1nn(C)c2c1c(C(F)(F)F)cc(=O)n2C(C)C(=O)N1CCN(c2ccccc2)CC1 (stereo not drawn)	/	?	-3%	/
CCOC(=O)CNc1nc(C#N)nc(N2CCOCC2)n1	8%	2µM*	2.2µM*	2.2µM*
N#Cc1nc(N2CCCC2)nc(N(c2ccccc2)c2ccccc2)n1	/	/	/	2µM*
N#Cc1nc(N)nc(N2CCCCC2)n1	/	/	/	5µM*
CCc1cccc(NC(=O)CC(c2ccc(OC)cc2)N2Cc3ccccc3C2=O)c1 (stereo not drawn)	/	-1%	-6%	/
SMILES	FBPA Giardia inh	Cruzain noTriton	Cruzain inh Det	Papain counter
CC(C)CON=O	/	-7%	2%	/
CS[C@@H](CC(=O)O)C(=O)O	/	4%	4%	/
CN(C)c1ccc(/C=N\NC(=O)c2cnc3ccccc3c2)cc1	/	-2%	1%	/
S=c1[nH]c2ccc(Cl)cc2[nH]1	-3%	-5%	-1%	/
O=C(CNC(=O)c1ccccc1)OC(C(=O)Nc1cc(C(F)(F)F)ccc1Cl)c1ccccc1 (stereo not drawn)	2%	10µM*	7.1µM*	-17%
O=C(Nc1ccc(-c2ccccc2)cc1)c1ccccc1	11%	/	/	/
CC[C@H](C)[C@H](NC(=O)[C@H](CC(=O)O)NC(=O)[C@H](CC(C)C)NC(=O)[C@H](Cc1cnc[nH]1)NC(=O)[C@H](C)NC(=O)[C@H](Cc1ccccc1)NC(=O)[C@H](Cc1ccc(O)cc1)NC(=O)[C@@H](NC(=O)[C@H](C)NC(=O)[C@H](CCC(=O)O)NC(=O)[C@H](CCCCN)NC(=O)[C@H](CC(=O)O)NC(=O)[C@H](CCSC)NC(=O)[C@H](CC(C)C)NC(C)=O)C(C)C)C(=O)N[C@H](C(=O)N[C@@H](Cc1c[nH]c2ccccc12)C(=O)O)[C@@H](C)CC	2%	/	/	/
CC(C)(CCC(C)(C)c1ccccc1)c1ccccc1	/	1%	-1%	/
COc1ccc(Nc2cc(C(=O)NCc3cccs3)c3ccccc3n2)cc1	/	?	1%	/
c1ccc2c[n+](Cc3ccnc4ccccc34)ccc2c1	/	3%	5%	/
Cc1cccc(N2CCN(C(=S)c3ccc(-c4ccccc4[N+](=O)[O-])o3)CC2)c1	-24%	?	-4%	/
CCCCC(=Nc1ccc(N)cc1)C1=C(O)C(C(=O)OC)C(C)(C)CC1=O (stereo not drawn)	?	2%	2%	/
COc1ccc(C(OCCN2CCC[C@H](C(=O)O)C2)(c2ccc(OC)cc2)c2ccc(OC)cc2)cc1	1%	/	/	/
Cc1ccc(C(C)C)c2oc(=O)cc(-c3ccc(-c4ccc(C(F)(F)F)cc4)cc3)c12	-3%	?	1%	/
Nc1nc(CSc2ccccc2)nc(N2CCCCC2)n1	0%	/	/	/
C#CCn1cc(/C=N/NC(=O)c2cc3ccccc3o2)c2ccccc21	-1%	-17%	-11%	/
O=C(NC1CC1)c1ccc2nc(-c3ccco3)c(-c3ccco3)nc2c1	/	/	/	32µM*
C#CCSc1nc(-c2cccs2)ccc1C#N	2%	-7%	-8%	/
O=S(=O)(c1ccc(F)cc1)N1CCN(CC(O)COCc2cccs2)CC1 (stereo not drawn)	-18%	24%	6%	/
O=C(NCCCO)c1ccc2nc(-c3ccco3)c(-c3ccco3)nc2c1	?	/	/	28µM*
C[N+]1(C)CCO[C@](O)(c2ccccc2)C1	/	3%	6%	/
CCCCc1nc2c(c3c1C[C@H](C)OC3)CN(C(=O)NCc1ccco1)CC2	0%[12.9 µM]	/	/	/
CCCCNC(=O)c1ccc2nc(-c3ccco3)c(-c3ccco3)nc2c1	?	16µM*	14µM*	16µM*
COC(=O)C1=C(C(=O)OC)[C@@H]2N(C)c3ccccc3[C@@]23C[C@@H](CO)N(C(=O)c2ccco2)C3=N1	5%[12.9 µM]	/	/	/
CC(C)COC[C@H](CN(Cc1ccccc1)c1ccccc1)N1CCCC1	-1%[21.7 µM]	-3%	0%	/
SMILES	FBPA Giardia inh	Cruzain noTriton	Cruzain inh Det	Papain counter
COc1ccccc1-c1noc(CCCC(=O)Nc2cc(C)ccc2C)n1	/	-2%	-1%	/
CCOC(=O)/C(=C\c1ccc(C)cc1)NC(=O)c1ccccc1	7%	/	/	/
CCn1ncc(-c2cc(C(=O)O)no2)c1C	3%	/	/	/
N[C@@H](Cc1ccnnc1)C(=O)O	/	9%	1%	/
O=C(Nc1ccc(N2CCCC2)cc1)c1ccc(Br)o1	-19%	7.9µM*	?	26%
CCNC(=O)c1ccc2nc(-c3ccccc3)c(-c3ccccc3)nc2c1	/	/	/	-14%
Cc1ccc([N+](=O)[O-])cc1-c1ccc(/C=N\n2nnnc2N)o1	5%	0%	-10%	/
CN(C)c1nc(C#N)nc(N2CCOCC2)n1	/	3.2µM*	4µM*	2.2µM*
COc1ccc(-c2noc(CSc3nnc(-c4ccc(Cl)cc4)n3C)n2)cc1OC	/	-2%	-7%	/
CC(C)OC(=O)c1c(N)n(Cc2ccco2)c2nc3ccccc3nc12	?	13µM*	11µM*	-2%
O=C(COC(=O)CNS(=O)(=O)c1ccc(F)c(F)c1F)Nc1ccc(OC(F)F)cc1	0%	?	22µM*	-6%
CCC(=O)Nc1ccc(C(=O)OCc2ccccc2)cc1	11%	/	/	/
COc1ccc(C(=O)NCc2nnc(SCC(=O)Nc3ccc(F)cc3)n2-c2ccccc2)cc1	/	8%	0%	/
